Wnt bcat act = activates Wnt/beta-catenin signaling in a reporter cell assay; activation, % at 9.35 µM; activator, plate reader; 300,000 tested, 1.2% active; in the data active = activation above about 30%, passing the limit was not always enough; inconclusive = no clear call, values can overlap the other calls;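 also: 0% = neutral control wells and 100% = positive control wells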
C2C12 statin = suppressors of simvastatin-induced myotoxicity in C2C12 myotubes. rescue of ATP level, % at 7.49 µM. 330,000 tested, 0.78% active. AID 602340. ATP luminescence, 48 h; scaled: DMSO 0, geranylgeraniol control 100;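 active = mean ATP rescue above about 67%, or every replicate alone reaching that limit, limit read from the data, passing the limit was not always enough; inconclusive = no clear call, values can overlap the other calls; inactive = mean under the limit and some replicate under it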;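 also: myotubes were challenged with 10 µM simvastatin during compound exposure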
FXN GAA850 act = increases GAA850 frataxin promoter reporter activity. HEK293 lucGAA850 FXN promoter luciferase reporter, 24 h; percent of 10 µM SAHA response. activation, % at 6 µM. AID 540364. 360,000 tested, 0.56% active;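 active = activation above the average of all compounds screened plus 3 SD, cutoff fixed separately per campaign, cut at about 7.5% in these data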;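 also: 0% = DMSO wells and 100% = 10 µM SAHA wells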
MITF act = activators of MITF-driven TRPM1 promoter activity in SK-MEL-5 cells; SK-MEL-5 TRPM1-promoter luciferase, 24 h; % of positive control, neutral wells = 0; 300,000 tested, 0.75% active; activation, % at 12.5 µM;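 active = mean activation of at least 80% with every replicate also reaching 80%; inconclusive = mean reaches 80% but some replicate falls short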;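 also: 0% = neutral control wells and 100% = parthenolide positive control wells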
esBAF inh = inhibitors of esBAF chromatin remodeling in mouse ES cells; 350,000 tested, 2% active; Bmi1-luciferase knock-in reporter, 24 h; 100% = twice the neutral-well signal; reporter increase, % at 12.5 µM; in the data active = activation above about 40%; inconclusive = no clear call, values can overlap the other calls;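 also: 0% = median of the plate's neutral control wells and 100% = double that signal; a rise in the Bmi1 reporter signal indicates esBAF inhibition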
The depositor's hits bear a star. This is a sample that favours compounds with a hit; in the whole collection about 3.3% have one here.

For C=CCSc1nnc(CSc2nc3sc4c(c3c(=O)[nH]2)CCCC4)n1-c1ccccc1 the results were Wnt bcat act -5, C2C12 statin 120*, FXN GAA850 act 0, MITF act 3 and esBAF inh 12.
`Cc1ccc(Cn2cc(-c3ccccc3)nn2)cc1` gave Wnt bcat act 20, C2C12 statin -5, FXN GAA850 act 1, MITF act 52 and esBAF inh 57*.
For CCN1CCC2(CC1)Oc1c(OC)cccc1C1CC(c3cccnc3)=NN12 (stereo not given) the results were Wnt bcat act 36* and FXN GAA850 act 0.
Screening CC(=O)c1c(C)[nH]c(C(=O)NCCc2cccc(C)c2)c1C returned Wnt bcat act 9, C2C12 statin 30, FXN GAA850 act 2, MITF act 64 and esBAF inh 75*.
For N/C(=N\OC(=O)Cc1ccc(Cl)cc1)c1ccccn1 the results were C2C12 statin 9, FXN GAA850 act 3, MITF act 78 and esBAF inh 47*.
`C[C@H](CO)N1C[C@H](C)[C@@H](CN(C)Cc2ccc(C(F)(F)F)cc2)OCCCC[C@H](C)Oc2ccc(NC(=O)c3ccncc3)cc2C1=O` gave C2C12 statin 39 and esBAF inh -2.
For COc1cc2c(cc1OC)-c1cc(Nc3ccccc3)nc(=O)n1CC2 the results were Wnt bcat act 45* and FXN GAA850 act 4.
Screening COCC#Cc1cnc2c(c1)C(=O)N([C@@H](C)CO)C[C@@H](C)[C@@H](CN(C)C(=O)CN1CCOCC1)O2 returned C2C12 statin -3 and esBAF inh 2.
Cc1ccsc1C(=O)OCC(=O)N1C(C)CCCC1C (stereo not given) was read as Wnt bcat act 11, C2C12 statin 3, FXN GAA850 act 2, MITF act 27 and esBAF inh 79*.
Screening Cc1cc(Cl)ccc1OCC(=O)N1CCN(c2ncccn2)CC1 returned Wnt bcat act -2, FXN GAA850 act 1 and MITF act 8.
For CN1C(=O)c2cc(NC(=O)c3ccc(F)cc3)ccc2OC[C@H]2O[C@H](CC(=O)NCC3CCCCC3)CC[C@@H]21 the results were C2C12 statin 22 and esBAF inh 4.
C[C@@H]1CN([C@H](C)CO)C(=O)c2c(c3ccccc3n2C)-c2ccccc2CO[C@H]1CN(C)C(=O)[C@H]1CCCN1C was read as C2C12 statin -6 and esBAF inh 5.
CC(C)(C)c1ccc(OCCCC(=O)N2CCOCC2)cc1 was read as Wnt bcat act 14, C2C12 statin -10, FXN GAA850 act 7, MITF act 44 and esBAF inh 66*.
COc1ccc(NC(=O)/C=C/c2cccc(F)c2)cn1 was read as Wnt bcat act 36*, FXN GAA850 act 4 and MITF act 31.
`Cc1noc(C)c1NC(=O)Nc1cccc2c1O[C@H](CN(C)C(=O)Nc1ccc(F)cc1)[C@@H](C)CN([C@H](C)CO)C2=O` gave esBAF inh 2.
Screening COc1ccc(CCN2C(=O)CCC2(C)C(=O)NC2CCCC2)cc1OC (stereo not given) returned Wnt bcat act 1, C2C12 statin -10, FXN GAA850 act 1, MITF act -7 and esBAF inh -6.
C[C@H](CO)N1C[C@H](C)[C@H](CN(C)Cc2ccc3c(c2)OCO3)Oc2ccc(NC(=O)CCCCCC(=O)Nc3ccccc3N)cc2CC1=O was read as C2C12 statin 103* and esBAF inh -16.
For CCOC(=O)Nc1nc(C)c(C(=O)c2ccc(Cl)cc2)s1 the results were Wnt bcat act 1, FXN GAA850 act -1, MITF act -6 and esBAF inh -3.
Screening Cc1ccnc(Nc2nc(-c3ccc(O)cc3)cs2)c1 returned Wnt bcat act 17, C2C12 statin -3, FXN GAA850 act 3, MITF act 60 and esBAF inh 50*.
Screening COc1cccc(S(=O)(=O)Nc2ccc3c(c2)C(=O)N(C)[C@H]2CC[C@@H](CC(=O)O)O[C@H]2CO3)c1 returned C2C12 statin 15 and esBAF inh 3.
`CC(C)(C)n1nnnc1C(c1cccnc1)N1CCN(c2ccccc2)CC1` (stereo not given) gave C2C12 statin -14, FXN GAA850 act -1, MITF act -7 and esBAF inh -12.
C[C@@H]1CN([C@@H](C)CO)S(=O)(=O)c2ccc(C#CC3CCCC3)cc2O[C@@H]1CN(C)C(=O)c1cccc(F)c1 was read as C2C12 statin -13.
For O=C1CSC(=Nc2ccccc2)N1 the results were C2C12 statin 95*, FXN GAA850 act 0, MITF act -3 and esBAF inh -5.
Screening CC(=O)Oc1cc(O)c2c(=O)c(OC(C)=O)c(-c3ccc(OC(C)=O)c(OC(C)=O)c3)oc2c1 returned C2C12 statin -6, FXN GAA850 act 1, MITF act 16 and esBAF inh 43*.
`C[C@@H]1CN([C@H](C)CO)C(=O)c2cc(-c3ccc(F)cc3)cnc2O[C@H]1CN(C)C(=O)c1ccncc1` gave C2C12 statin -116.
COc1ccc(-c2noc(CCc3ccccc3)n2)cc1 was read as Wnt bcat act 5, FXN GAA850 act 4, MITF act 50 and esBAF inh 57*.
Screening O=C(Nc1ccc(N2CCOCC2)cc1)c1ccc(Br)o1 returned Wnt bcat act 23, C2C12 statin -24, FXN GAA850 act 0 and esBAF inh -70.
Cc1ccc2nc(-c3ccc(-c4cccc(Cl)c4)cc3)c(NCc3ccccc3)n2c1 was read as Wnt bcat act 6, C2C12 statin 85*, FXN GAA850 act 1, MITF act 29 and esBAF inh 4.
O=C(Nc1cccc(F)c1)c1ccco1 was read as Wnt bcat act 3, C2C12 statin 6, FXN GAA850 act 2, MITF act 21 and esBAF inh 45*.
CO[C@@H]1CN(C)C(=O)c2cc(NC(=O)c3cc(C)on3)ccc2OC[C@@H](C)N(S(=O)(=O)c2cccc(F)c2)C[C@H]1C was read as C2C12 statin 16 and esBAF inh 10.
`O=C(N[C@H]1CC1c1ccccc1)c1ccc([N+](=O)[O-])cc1` (stereo not given in full) gave Wnt bcat act 35*, FXN GAA850 act 1 and MITF act 74.
Screening COc1ccc(/C=C/C(=O)OCCNC(=O)c2ccncc2)cc1OC returned Wnt bcat act 0, FXN GAA850 act 1 and MITF act -1.
CCN(CC)C(=O)c1sc(NC(=O)c2ccc(Br)o2)c(C(=O)OC)c1C was read as Wnt bcat act -2, C2C12 statin 29, FXN GAA850 act 2, MITF act 1 and esBAF inh 3.
Screening O=C(CSc1ccccc1)NCCc1ccccc1 returned Wnt bcat act 6, C2C12 statin 3, FXN GAA850 act 3, MITF act 44 and esBAF inh 52*.
